Source: PubChem BioAssay (The Scripps Research Institute Molecular Screening Center)
Only some compounds are listed: those with a hit (about 1.8% of all), similar ones and a draw of the others.
GSTO1 inh: blocks human GSTO1 in RBBP9 counter-screen; inhibition, % at 5.96 µM; P78417; recombinant GSTO1, activity-based probe fluorescence polarization; 300,000 compounds, 1.1% hits; AID 1974;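 active means inhibition above the campaign mean inhibition plus 3 SD, cut at about 35% in these data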;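 further: 0% = GSTO1-1 with DMSO and 100% = wells lacking GSTO1-1 enzyme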
Fam108B inh: Fam108B inhibition, counter-screen for RBBP9 inhibitors | recombinant Fam108B, FP-Rh probe fluorescence polarization | 300,000 compounds, 0.33% hits | inhibition, % at 9.51 µM | AID 1947;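 active means inhibition above the screen mean inhibition plus 3 SD, computed separately per campaign, cut at about 18% in these data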;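 further: inhibitors lower polarization as less probe binds the enzyme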
LYPLA2 counter: LYPLA2 (human) inhibition in PME1 counter-screen; 320,000 compounds, 0.38% hits; inhibition, % at 5.9 µM; recombinant LYPLA2, FP-Rh probe fluorescence polarization;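 active means inhibition above the screen-wide mean plus 3 SD, limit set per campaign, cut at about 26% in these data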;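 further: 0% = LYPLA2 with DMSO and 100% = wells lacking LYPLA2 enzyme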
PAD4 FP inh: blocks human protein arginine deiminase 4; inhibition, % at 6.36 µM; Q9UM07; recombinant PAD4, RCA probe fluorescence polarization; AID 485272; 330,000 compounds, 0.41% hits;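 active means percent inhibition above a cutoff equal to the mean of all tested compounds plus 3 SD, cut at about 15% in these data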;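 further: 0% = PAD4 with RCA probe and DMSO and 100% = probe without PAD4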
PME-1 primary: blocks human protein phosphatase methylesterase 1; Q9Y570; recombinant PME-1, FP-Rh probe fluorescence polarization; 320,000 compounds, 0.53% hits; inhibition, % at 5.9 µM;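 active means inhibition above the campaign mean of all compounds plus 3 SD, cut at about 26% in these data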;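 further: competitive labeling of PME-1 active site by serine hydrolase directed probe; 0% = PME-1 with DMSO and 100% = wells lacking PME-1 enzyme; inhibitors block probe labeling so polarization falls and inhibition rises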
Target sequence (Q9Y570 whole entry, looked up): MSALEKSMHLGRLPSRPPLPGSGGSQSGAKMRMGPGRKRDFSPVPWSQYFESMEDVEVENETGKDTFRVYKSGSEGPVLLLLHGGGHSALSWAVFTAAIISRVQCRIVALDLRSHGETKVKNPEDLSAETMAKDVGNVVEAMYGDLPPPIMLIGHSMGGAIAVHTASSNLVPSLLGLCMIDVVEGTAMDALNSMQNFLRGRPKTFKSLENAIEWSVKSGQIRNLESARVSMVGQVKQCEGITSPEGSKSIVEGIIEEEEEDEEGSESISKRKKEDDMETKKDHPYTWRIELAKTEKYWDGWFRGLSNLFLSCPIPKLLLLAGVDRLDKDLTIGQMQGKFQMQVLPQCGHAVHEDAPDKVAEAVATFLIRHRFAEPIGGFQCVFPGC
LYPLA1 counter: counter-screen for PME1 inhibitors: inhibitors of human LYPLA1. O75608. recombinant LYPLA1, FP-Rh probe fluorescence polarization. inhibition, % at 5.9 µM. 320,000 compounds, 0.16% hits. AID 2174;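 active means inhibition above the mean of all tested compounds plus 3 SD, set per campaign, cut at about 14% in these data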;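 further: inhibitors block serine hydrolase probe labeling of LYPLA1 so polarization falls; 0% = enzyme with DMSO and 100% = wells lacking LYPLA1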
* hit, by the source's call; · = no result given.

SMILES | GSTO1 inh | Fam108B inh | LYPLA2 counter | PAD4 FP inh | PME-1 primary | LYPLA1 counter
O=c1[nH][nH]cc1C=Nc1ccccc1O | 31 | 6 | -1 | -3 | -2 | 2
C/C(=N\Nc1cccc([N+](=O)[O-])c1)c1ccccc1O | -2 | 8 | -1 | -5 | 45* | -6
O=C(O)c1ccc(NC2=C(N3CCOCC3)C(=O)c3ccccc3C2=O)cc1 | 46* | 2 | 5 | -17 | 3 | -2
Cc1csc(C(=O)O)c1NC(=O)c1c(Cl)cccc1Cl | 7 | 5 | 0 | -2 | -2 | -2
O=C(c1ccc(N2CCCC2=O)cc1)N1CCN(c2ccccc2Cl)CC1 | · | · | 10 | 5 | 2 | 0
O=C(CN(c1ccccc1)S(=O)(=O)c1ccccc1)N/N=C/c1ccco1 | 0 | 0 | -9 | 0 | 1 | -3
COc1ccc(N=Nc2nc(-c3ccccc3)c(-c3ccccc3)[nH]2)cc1 | -19 | 10 | -5 | -3 | 28* | -4
O=C(O)c1ccc(N/N=C/c2ccc(OC(=O)c3ccccc3Cl)cc2)cc1 | 0 | 17 | 26* | 1 | 18 | 0
O=C(N/N=C/c1c(O)ccc2ccccc12)Nc1ccccc1 | 15 | 11 | -16 | 0 | 28* | -14
CC(=O)c1c(C)cc(C)c(CSc2nnc(-c3ccco3)o2)c1C | 35* | 0 | 3 | 3 | 0 | -1
O=c1ccc(-c2ccccc2)nn1Cc1ccc(Cl)cc1 | -4 | -4 | 38* | -3 | 4 | -3
COc1cccc(-c2nnc(Nc3nc4c(F)cccc4s3)o2)c1 | 0 | 9 | 0 | 0 | 44* | 5
Cc1cc(N(C)C)ccc1N=Nc1ccc2ncccc2c1 | 8 | 11 | 12 | 1 | 32* | 7
O=C1CC(c2ccc(O)c(O)c2)Oc2c1ccc(O)c2O (stereo unspecified) | 44* | 6 | -12 | 6 | -5 | -6
O=C(CSc1ccccn1)N1CCN(c2ncc(C(F)(F)F)cc2Cl)CC1 | -1 | -2 | -8 | 1 | -3 | 5
CCC(C)Nc1nc(N)c([N+](=O)[O-])c(Nc2cc(OC)ccc2OC)n1 (stereo unspecified) | -7 | 5 | -7 | 0 | 28* | 1
COC(=O)C(NC(C)=O)(Nc1ccccn1)C(F)(F)F (stereo unspecified) | 8 | 3 | 4 | 1 | -8 | 2
COc1ccccc1NC(=O)COC(=O)c1ccc([N+](=O)[O-])s1 | 34 | 5 | 8 | -4 | -1 | 4
Cc1ccc(N2C(=O)CS/C2=C(\C(Cl)=C(Cl)Cl)[N+](=O)[O-])cc1 | 54* | 6 | -4 | -20 | 7 | -2
N#CN=C1CCCCCN1CC(N)=O | -2 | -4 | 0 | -2 | 3 | -4
O=C(c1ccco1)c1coc2c1cc(O)c1ccccc12 | 43* | 7 | -2 | -5 | 11 | 2
O=C1c2cccc3cccc(c23)C(=O)N1CCN1CCN(CC(O)COc2ccccc2)CC1 (stereo unspecified) | -2 | -3 | 31* | -5 | 2 | 3
NC(=O)c1nn(Cc2ccccc2)c(=O)c2ccccc12 | 7 | 1 | 1 | -2 | 4 | -4
Cn1ncc2c(Nc3cccc(Cl)c3)nc(Nc3cccc(Cl)c3)nc21 | -32 | -34 | -53 | -2 | -34 | -37
CC(=O)OCC1(C)CN(c2ccccc2)N(C(=O)c2ccc(F)cc2)C1=O (stereo unspecified) | 36* | -3 | 6 | -2 | 7 | 1
SMILES | GSTO1 inh | Fam108B inh | LYPLA2 counter | PAD4 FP inh | PME-1 primary | LYPLA1 counter
O=C(Nc1ccc(N2CCCC2)cc1)C(Cl)c1ccccc1 (stereo unspecified) | 35* | 0 | 0 | 5 | 6 | -1
CC1CCN(C(=O)c2ccc(SCc3ccccc3F)c([N+](=O)[O-])c2)CC1 | 1 | 4 | 34* | -1 | 3 | 10
CCc1ccc(N2CC(C(=O)Nc3nnc(CC)s3)CC2=O)cc1 (stereo unspecified) | 4 | 3 | -1 | -4 | 1 | 4
CC(=O)Cc1cc(O)c2ccccc2c1OC(=O)c1ccc(Br)cc1 | 29 | 2 | -6 | -12 | 28* | -3
CCN(CC)c1cc(Cl)c2nonc2c1N | 4 | -1 | 6 | -3 | 1 | 2
COc1ccc(C(CCN(Cc2ccc(OC)c(OC)c2)C(C)=O)c2ccccc2)cc1 (stereo unspecified) | 0 | 4 | 8 | -2 | -2 | -1
